# Assay results: ChEMBL document CHEMBL1857833, “Screening and optimization of specific chemical series against human African Trypanosomiasis (HAT)”
# Several values for one entry are separate records, joined by “and”; a condition that tells them apart may be missing. Equal entries are not always repeated. The campaign covered roughly 4,400 compounds. About 390 (8.9%) showed an effect of 50% or more. Only a selection was taken, and strong results are over-represented in it overall.
# Tested on: Trypanosoma brucei
# Assay: DNDI: Inhibition of Human African Trypanosomiasis, SBRI 427, in vitro at 2 ug.mL-1
# Assay type: functional
row,Structure (SMILES),% inhibition
1,CSc1ccc(Oc2nc(C)ccc2/C(=N/O)NC2CCCC2)cc1C,88%
2,CC1CCCCN1Cc1coc(-c2cccc3ccccc23)n1 (stereo not given),3%
3,COc1ccccc1Oc1ncccc1/C(=N/O)N1CCOCC1,16%
4,CCCN(CCC)Cc1coc(-c2ccccc2Cl)n1,16%
5,CCc1ccc(Oc2ccc(/C(=N/O)N3CCSCC3)cn2)cc1,16%
6,O/N=C(\NCc1cccs1)c1cccnc1Oc1c(F)cccc1F,73%
7,CCOc1ccccc1-c1nc(Cn2nc(N)cc2C)co1,5%
8,Cc1ccc(/C(=N/O)NCc2c(F)cccc2F)c(OCc2ccc(C(C)C)cc2)n1,16%
9,CC(C)COc1ncccc1/C(=N/O)NC1CC(C)CC(C)(C)C1 (stereo not given),-8%
10,COc1ccc(Oc2ncccc2/C(=N/O)NC2CCCCC2)cc1,98%
11,CCCN(Cc1coc(-c2ccccc2Cl)n1)C(C)CC (stereo not given),-11%
12,CCOc1cccc(-c2nc(CNCCc3cccc(OC)c3)co2)c1,8%
13,O/N=C(\NCc1cc(F)cc(F)c1)c1cccnc1Oc1ccc(Cl)cc1,59%
14,CCn1nccc1NCc1coc(-c2ccc(F)cc2)n1,-5%
15,c1coc(-c2nc(CNC3CCCCC3)co2)c1,6%
16,CC(=O)c1ccc(N2CCN(Cc3coc(-c4ccc(F)cc4)n3)CC2)cc1,-5%
17,CSc1ccc(Oc2nc(C)ccc2/C(=N/O)N2CCN(C3CCCC3)CC2)cc1C,13%
18,COc1cc(-c2nc(CN3CCCc4ccccc43)co2)cc(OC)c1OC,6%
19,O/N=C(\NCC1CCCCC1)c1ccc(Oc2cc(Cl)ccc2Cl)nc1,76%
20,O/N=C(\NCC1CCCO1)c1ccc(Oc2ccc3oc4ccccc4c3c2)nc1 (stereo not given),-8%
21,COCCN/C(=N\O)c1ccnc(Oc2ccc(SC)cc2)c1,-13%
22,COc1ccc(-c2nc(CNC34C[C@H]5C[C@@H](C3)C[C@@H](C4)C5)co2)cc1,3%
23,CSc1ccc(Oc2nc(C)ccc2/C(=N/O)NC2CC(C)CC(C)(C)C2)cc1 (stereo not given),10%
24,Cc1ccc(/C(=N/O)N2CCN(C)CC2)c(Oc2cc(Cl)ccc2Cl)n1,5%
25,CN(Cc1ccccc1)Cc1coc(-c2cccc3ccccc23)n1,-2%
26,CC1CCC(N/C(=N\O)c2ccnc(Oc3cccc4cnccc34)c2)CC1 (stereo not given),10%
27,CCc1ccc(Oc2ncccc2/C(=N/O)NCc2ccccc2C)cc1,99%

row,Structure (SMILES),% inhibition
1,CCOc1ccccc1CN/C(=N\O)c1ccc(C)nc1Oc1ccc(SC)c(C)c1,-24%
2,Cc1ccccc1CN/C(=N\O)c1ccnc(Oc2cccc3cccnc23)c1,43%
3,CSc1ccc(Oc2nc(C)ccc2/C(=N/O)NC(C)C)cc1,-8%
4,COc1ccc(CN/C(=N\O)c2ccc(C)nc2Oc2cc(Cl)ccc2Cl)cc1,14%
5,Cc1ccc(Oc2cc(/C(=N/O)NCC(C)(C)C)ccn2)c(C)c1,96%
6,COCCN(CCOC)Cc1coc(-c2ccc(C)cc2)n1,28%
7,O/N=C(\NC1CCCC1)c1ccnc(Oc2cc(Cl)ccc2Cl)c1,94%
8,CCC1CCCCN1Cc1coc(-c2cccc3ccccc23)n1 (stereo not given),84%
9,Cc1cccc(CNCc2coc(-c3ccccc3Br)n2)c1,-1%
10,Brc1ccc(-c2nc(CNC3CCN(Cc4ccccc4)CC3)co2)cc1,58%
11,Cc1cccc(-c2nc(CN3CCN(c4cc(C)nc5ccccc45)CC3)co2)c1,27%
12,CCOc1ccccc1CN/C(=N\O)c1cccnc1Oc1ccc(C)c2c1CCC2,100%
13,CCN(Cc1coc(-c2ccccc2C)n1)c1ccc2c(c1)OCO2,13%
14,COc1cc(C)ccc1Oc1nc(C)ccc1/C(=N/O)NCCSC,-7%
15,O/N=C(\NCCN1CCOCC1)c1ccc(Oc2cccc3cccnc23)nc1,9%
16,CCN(Cc1ccccc1)Cc1coc(-c2cccc(F)c2)n1,14%
17,CCC(CC)N/C(=N\O)c1cccnc1OCC1CCCCC1,98%
18,COCCN/C(=N\O)c1cccnc1OCC(C)C,-7%
19,CCOc1cccc(-c2nc(CNCCN3CCOCC3)co2)c1,-2%
20,O/N=C(\NCc1ccccc1)c1cccnc1Oc1ccc(F)cc1Cl,94%
21,O/N=C(\NC1CCCC1)c1cccnc1OCc1ccccc1,53%
22,Cc1ccc(/C(=N/O)NCc2ccccc2)c(Oc2ccc(F)c(F)c2)n1,23%
23,COc1ccc(Oc2ncccc2/C(=N/O)NCc2ccccc2)cc1,86%
24,Cc1ccc(Oc2ncccc2/C(=N/O)NCc2ccccc2)cc1,12%
25,O/N=C(/c1ccnc(Oc2cc(Cl)ccc2Cl)c1)N1CCC=N1,32%
26,CCN(CC)CCNCc1coc(-c2cccc(C)c2)n1,26%
27,COc1ccc(-c2nc(CNCc3cccc(OC)c3)co2)cc1,-15%

row,Structure (SMILES),% inhibition
1,Cc1ccc(/C(=N/O)NCC(C)C)c(Oc2ccc3ccccc3c2)n1,13%
2,CCc1ccc(Oc2ncccc2/C(=N/O)n2ccnc2)cc1,3%
3,COc1cc(C)ccc1Oc1nc(C)ccc1/C(=N/O)Nc1ccc(C(C)C)cc1,8%
4,CC(C)N(C)Cc1coc(-c2ccccc2Cl)n1,4%
5,COc1cc(C)ccc1Oc1nc(C)ccc1/C(=N/O)Nc1ccccc1,-6%
6,COC(=O)C1CCN(/C(=N\O)c2ccc(C)nc2Oc2cccc3cnccc23)CC1,21%
7,CC1CCCN1/C(=N\O)c1ccc(Oc2ccc3ccccc3c2)nc1 (stereo not given),99%
8,Fc1cccc(-c2nc(CNC3CCc4ccccc43)co2)c1 (stereo not given),13%
9,Cc1ccc(C(C)C)c(Oc2cc(/C(=N/O)NCC3CCCCC3)ccn2)c1,27%
10,COCC(C)N/C(=N\O)c1cccnc1Oc1ccc(F)cc1 (stereo not given),13%
11,Cc1ccc(/C(=N/O)NC2CCc3ccccc32)c(OCc2ccccn2)n1 (stereo not given),5%
12,COc1ccc(Oc2cc(/C(=N/O)NCc3ccccc3C)ccn2)cc1,21%
13,c1csc(-c2nc(CNCCN3CCOCC3)co2)c1,-8%
14,CC1CCCCN1CCCNCc1coc(-c2cccc3ccccc23)n1 (stereo not given),86%
15,CCOc1ccccc1-c1nc(CNCc2ccc(C(C)(C)C)cc2)co1,6%
16,COC(=O)C1CCN(/C(=N\O)c2cccnc2OCc2ccccc2)CC1,61%
17,CC(C)C(C)NCc1coc(-c2cccc(F)c2)n1 (stereo not given),8% and 16%
18,O/N=C(\NCc1cc(F)ccc1F)c1ccc(Oc2ccc3ccccc3c2)nc1,31%
19,N#CCCN(Cc1coc(-c2ccc(C(F)(F)F)cc2)n1)CC1CCCO1 (stereo not given),-3%
20,CCCCCCC(C)NCc1coc(-c2ccccc2OCC)n1 (stereo not given),41%
21,COc1cccc(-c2nc(CN3CCOCC3)co2)c1,35%
22,CSc1ccc(Oc2nc(C)ccc2/C(=N/O)NCCN(C)C)cc1C,-3%
23,CC(C)(C)c1ccc(-c2nc(CNCC3CC3)co2)cc1,99%
24,Clc1ccccc1-c1nc(CN2CCN(c3ccccn3)CC2)co1,4%
25,CCCN/C(=N\O)c1ccc(Oc2cc(C)cc(C)c2)nc1,20%
26,CCOc1ccc(-c2nc(CNC3C[C@H]4CC[C@@H]3C4)co2)cc1 (stereo not given in full),11%
27,CC1CCC(C)N1/C(=N\O)c1cccnc1Oc1ccc(F)cc1Cl (stereo not given),24%

row,Structure (SMILES),% inhibition
1,CCOc1ccc(Oc2cc(/C(N)=N/O)ccn2)cc1,7%
2,COCC(C)N/C(=N\O)c1cccnc1Oc1ccccc1OC(C)C (stereo not given),-8%
3,COCCN(/C(=N\O)c1ccc(C)nc1Oc1ccc(SC)c(C)c1)C(C)C,9%
4,Cc1ccc(-c2nc(CNC(C)(C)CC(C)(C)C)co2)cc1,19%
5,O/N=C(\NCc1ccncc1)c1cccnc1Oc1ccc2oc3ccccc3c2c1,10%
6,Cc1ccc(N(C)Cc2coc(-c3cccc4ccccc34)n2)cc1,6%
7,COc1cc(C)ccc1Oc1ncccc1/C(=N/O)N(C)C1CCN(C)CC1,-9%
8,COc1ccc(Oc2cc(/C(=N/O)NCc3cc(F)cc(F)c3)ccn2)cc1,5%
9,CC1CC(N/C(=N\O)c2cccnc2OCC(C)(C)C)CC(C)(C)C1 (stereo not given),44%
10,COc1ccc(-c2nc(CN(C)C3CCN(Cc4ccccc4)C3)co2)cc1 (stereo not given),-9%
11,O/N=C(/c1ccnc(Oc2ccc(F)c(Cl)c2)c1)N1CCN(c2ccccc2)CC1,58%
12,COCC(C)N/C(=N\O)c1ccc(Oc2cc(C)cc(C)c2)nc1 (stereo not given),1%
13,Cc1ccc(Oc2ccc(/C(=N/O)NC3CC3)cn2)c(C)c1,26%
14,CCCCN(CCCC)CCCNCc1coc(-c2ccco2)n1,20%
15,c1ccc2c(CNCc3coc(-c4cccc5ccccc45)n3)cccc2c1,14%
16,CC1CCC(N/C(=N\O)c2cccnc2Oc2c(F)cccc2F)CC1 (stereo not given),99%
17,Cc1ccc(/C(=N/O)N(C)c2ccccc2)c(Oc2ccc(Cl)cc2)n1,22%
18,C=CCc1ccc(Oc2ccc(/C(=N/O)NCc3ccc(OC)cc3)cn2)c(OC)c1,10%
19,Oc1ccc(-c2nc(CN3CCN(Cc4ccccc4)CC3)co2)cc1,18%
20,O/N=C(\NCc1cccnc1)c1cccnc1Oc1ccc2ccccc2c1,-6%
21,CC1CCc2ccccc2N1/C(=N\O)c1ccc(Oc2cccc3c2OC(C)(C)C3)nc1 (stereo not given),10%
22,COc1ccc(Oc2cc(/C(=N/O)N3CCC=N3)ccn2)cc1,39%
23,Cc1cccc(Oc2nc(C)ccc2/C(=N/O)N2CCN(c3ccc(F)cc3)CC2)c1,12%
24,Cc1ccc(/C(=N/O)NC2CCCCC2)c(Oc2cc(Cl)ccc2Cl)n1,97%
